Compound activity: PubChem BioAssay, several laboratories
Sampled rows, rich in hits. Any-hit rate of the full collection: about 3.9%.
Anthrax LF prot = inhibitors of Bacillus anthracis lethal factor protease; P15917; multiplex microsphere protease cleavage assay, LF; inhibition, % at 10 µM; 360,000 tested, 0.12% active
Target sequence (P15917 whole entry, looked up): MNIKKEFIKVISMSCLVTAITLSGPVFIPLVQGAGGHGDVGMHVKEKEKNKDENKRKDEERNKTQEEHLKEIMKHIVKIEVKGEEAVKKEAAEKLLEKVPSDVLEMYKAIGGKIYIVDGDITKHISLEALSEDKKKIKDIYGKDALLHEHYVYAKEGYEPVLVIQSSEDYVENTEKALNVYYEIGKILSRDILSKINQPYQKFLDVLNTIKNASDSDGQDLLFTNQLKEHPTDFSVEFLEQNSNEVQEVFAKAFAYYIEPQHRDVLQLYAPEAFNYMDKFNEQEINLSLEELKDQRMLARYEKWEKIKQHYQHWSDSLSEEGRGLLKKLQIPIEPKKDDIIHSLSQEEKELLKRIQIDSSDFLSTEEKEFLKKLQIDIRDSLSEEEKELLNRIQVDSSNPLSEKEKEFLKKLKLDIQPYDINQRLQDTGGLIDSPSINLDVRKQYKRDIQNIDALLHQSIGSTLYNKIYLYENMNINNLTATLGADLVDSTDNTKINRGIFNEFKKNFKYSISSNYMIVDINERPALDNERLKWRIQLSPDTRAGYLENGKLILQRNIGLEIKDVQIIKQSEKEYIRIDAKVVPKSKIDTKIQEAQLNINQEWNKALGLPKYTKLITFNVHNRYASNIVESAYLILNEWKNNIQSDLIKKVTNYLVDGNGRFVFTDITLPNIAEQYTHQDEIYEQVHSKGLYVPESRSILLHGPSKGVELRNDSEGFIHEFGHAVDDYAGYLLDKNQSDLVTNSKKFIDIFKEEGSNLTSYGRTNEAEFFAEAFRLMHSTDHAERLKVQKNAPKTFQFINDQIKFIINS
Bead autofluor = compound fluorescence in toxin protease inhibitor counterscreen; compound autofluorescence counterscreen, microsphere flow cytometry; hits give high values; 360,000 tested, 3.1% active; fluorescence intensity (concentration not given with the values); in the data active = fluorescence intensity above about 16000; inconclusive = no clear call, values can overlap the other calls
CCHFV vOTU inh = CCHFV vOTU protease inhibition. Pep-AMC fluorescence. inhibition, % at 11.5 µM. 370,000 tested, 0.55% active. AID 651958; in the data active = inhibition above about 30%
BoNT-F LC inh = inhibitors of Botulinum neurotoxin F light chain protease | Multiplex microsphere protease cleavage assay, flow cytometry | inhibition, % at 10 µM | 360,000 tested, 0.22% active; in the data active = inhibition above about 35%, passing the limit was not always enough; inconclusive = no clear call, values can overlap the other calls
SARS 3CLpro inh = SARS-CoV 3CLpro protease inhibition | recombinant SARS-CoV 3CLpro, quenched FRET peptide cleavage | 290,000 tested, 0.14% active | inhibition, % at 6 µM | P0C6X7 | AID 1706; in the data active = inhibition above about 12%
BoNT A protease = inhibitors of Botulinum neurotoxin A light chain protease. multiplex microsphere protease substrate cleavage, flow cytometry. inhibition, % at 10 µM. 360,000 tested, 0.17% active
A number is an active result; n = inactive; u = inconclusive; x = no result given. Rule as the data show it, unless noted: active = inhibition above about 30%; inconclusive = no clear call, values can overlap the other calls; inactive = below that.

SMILES	Anthrax LF prot	Bead autofluor	CCHFV vOTU inh	BoNT-F LC inh	SARS 3CLpro inh	BoNT A protease
Cc1oc(-c2ccccc2F)nc1CN1CCC(C(=O)NC2CCCCCCC2)CC1	n	16243	x	n	n	n
COc1cc(OC)c(NC(=O)C(Sc2nc(C)cc(C)c2C#N)c2ccccc2)cc1Cl (stereo unspecified)	x	x	n	x	x	x
COc1ccccc1C(=O)Nc1ccc(S(=O)(=O)N2CCCC2)cc1	n	16385	n	n	n	u
COc1ccc(CCNC2CC(=O)N(C)C2=O)cc1OC (stereo unspecified)	n	24224	n	n	n	n
O=S(=O)(c1cc(Cl)ccc1Br)N1CCCCC1	n	21533	n	n	n	n
CCOC(=O)c1sc(=S)n(-c2cc(F)ccc2F)c1N	n	24008	n	n	n	n
CC(=O)Nc1ccc(NC(=O)CSc2nnc(-c3n[nH]c4c3CCC4)n2N)cc1	x	x	n	x	x	x
COc1ccc(NS(=O)(=O)c2ccc(N3C(=O)CCC3=O)cc2)cc1	n	24859	n	n	n	n
CCC[C@@H](/C=C/C(=O)OC(C)(C)C)Sc1ccccc1OC	x	x	n	x	x	x
CN1C(=O)C2C=CC1C1C(=O)N(c3ccccc3)C(=O)C21 (stereo unspecified)	n	21330	n	n	n	n
CC(C)(C)OC(=O)NCCc1nnc(SCC(=O)Nc2cccc(Cl)c2)o1	n	22287	n	n	n	n
Cc1c(C)c2cc(Cl)c(O)c(CN3CCCC(C)C3)c2oc1=O (stereo unspecified)	n	22975	n	n	n	n
O=C(CN1C(=O)c2ccccc2C1=O)NCc1ccncc1	n	20208	n	n	n	n
COC(=O)[C@]12C[C@H](CC(=O)NCc3cccs3)C(=O)N(Cc3ccc(Cl)cc3Cl)C1=C[C@H](COCc1ccccc1)O[C@@H]2C	x	x	n	x	x	x
COC(=O)C1C(=O)C2=C(CC1C)NC(C)=C(C(=O)OCc1ccc(OC)cc1)C2c1ccc(C)o1 (stereo unspecified)	n	n	n	n	n	n
COC(=O)C1=C(C)N(C)C(=NCc2ccc(OC)cc2)NC1c1ccc(F)cc1 (stereo unspecified)	x	x	n	x	x	x
Cc1nc2ccc3[nH]snc3c2n1	n	23032	n	n	n	n
COc1ccc(S[C@]2(C(=O)N3CCN(C(C)=O)CC3)CC(=O)N(C(=O)c3ccccc3)[C@@H]2c2ccc(OC)cc2)cc1	x	x	n	x	x	x
O=C(Nc1ccc2c(c1)OCCO2)c1ccc(Br)c(S(=O)(=O)N2CCOCC2)c1	n	n	n	n	n	n
O=C(CCN1CCN(Cc2ccccc2)CC1)Nc1ccc(OCc2ccccc2)cc1	n	17367	n	n	n	n
Cc1cc(C)c(S(=O)(=O)ON2C(=O)c3ccccc3C2=O)cc1C	n	23962	n	n	n	u
Cc1nc(NCc2ccco2)c2c(C)c(C)sc2n1	n	16784	n	n	n	n
COc1ccc(OC)c(NC(=O)CNC(=O)c2cccs2)c1	n	21327	n	n	n	u
O=C1CS/C(=N\C(=O)N2c3ccccc3Sc3ccccc32)N1	n	24179	n	n	n	n
COC(=O)[C@]12C[C@H](CC(=O)N3CCN(C(=O)C4CC4)CC3)C(=O)N(CCc3ccc(OC)c(OC)c3)C1=C[C@H](C(C)C)O[C@@H]2C1CC1	x	x	n	x	x	x
SMILES	Anthrax LF prot	Bead autofluor	CCHFV vOTU inh	BoNT-F LC inh	SARS 3CLpro inh	BoNT A protease
Cc1cc(N2CCN(C(=O)Oc3ccc(-c4ccccc4)cc3)CC2)c2ccccc2n1	x	x	n	x	x	x
COc1cccc(N2C(=O)CC(=O)NC2=O)c1	n	23335	n	n	n	n
Cc1ccc(C(=O)NC2CCCCN(Cc3cccc(F)c3)C2=O)cc1 (stereo unspecified)	x	x	n	x	x	x
Cc1ccc(N2CCCn3c2cc(C)c(C#N)c3=O)cc1Cl	n	n	n	n	n	n
Nc1[nH]c2cc(Cl)ccc2c1C(=O)N1CCOCC1	x	x	n	x	x	x
C=CS(=O)(=O)N(C(=C)C(=O)OC)S(C)(=O)=O	x	x	n	x	x	x
COC(=O)c1ccc(/C=C/C(=O)c2ccc(OC)c(OC)c2)cc1	n	n	x	n	n	n
COc1ccc(NC(=O)Nc2ccc(Br)cn2)cc1OC	n	17621	n	n	n	n
COc1ccc(CCNC(=O)Cn2cnc3ccccc3c2=O)cc1OC	n	n	n	n	n	n
O=C(NCc1ccc2c(c1)OCO2)c1ccc(CN2CCOCC2)cc1	n	16861	n	n	n	n
O=S(=O)(NCCCCCNS(=O)(=O)c1ccc(F)cc1)c1ccc(F)cc1	n	n	n	n	n	n
COCCNC(=O)c1nn2cccnc2c1Cl	n	19754	n	n	n	n
CCCNC(=O)c1noc2c1CCc1ccccc1-2	n	n	n	n	n	n
O=C(NS(=O)(=O)c1cccc(F)c1)[C@H]1O[C@@H](n2ccc(=O)[nH]c2=O)[C@H](O)[C@@H]1O	x	x	n	x	x	x
CN(C)c1ccc(/C=C/c2cc[n+]([O-])cc2)cc1	x	x	x	x	n	x
COC(=O)C1CCN(C(=O)CN2CCC(C(=O)c3ccc(C)cc3)CC2)CC1	x	x	n	x	x	x
Cc1csc(NC(=O)CSc2nnc3ncccn23)n1	n	22164	n	n	n	n
CCOC(=O)c1oc2ccccc2c1NC(=O)c1ccc2c(c1)OCO2	n	24146	n	n	n	n
CCOc1cc(NC(=S)Nc2cccc(OC)c2)c(OCC)cc1NC(=O)c1ccc(C)cc1	n	n	n	n	n	n
COCc1cc(C)nc(N2CCN(c3ccccc3)CC2)c1C#N	n	23159	n	n	n	n
COc1ccc(-n2c(SCC(=O)Nc3ccc(S(=O)(=O)Nc4cc(C)nc(C)n4)cc3)nnc2-c2ccco2)cc1	x	x	n	x	x	x
O=C(Cn1c(C(=O)NCCCN2CCOCC2)cc2sccc21)c1ccccc1	n	24194	n	n	n	n
CS(=O)(=O)N[C@@H]1C[C@@H]2O[C@H](CO)CC[C@@H]2O[C@@H]1CCc1ccc(-c2ccccc2F)cc1	x	x	n	x	x	x
COC(=O)C1CN(Cc2cn(Cc3ccc(C)cc3)nn2)CCS(=O)(=O)N1Cc1ccc(OC)cc1 (stereo unspecified)	x	x	n	x	x	x
CCCCN(CC)Cc1ccc(CNC(=O)Nc2ccc(Cl)cc2)o1	n	n	n	n	n	n
COC(=O)[C@]12C[C@H](CC(=O)NCc3cccs3)C(=O)N(Cc3ccc4c(c3)OCO4)C1=C[C@H](C(C)C)O[C@@H]2C1CC1	x	x	n	x	x	x
Cc1ccc(-c2cnn(-c3cccc([N+](=O)[O-])c3)c2N)cc1	n	23689	n	n	n	n
O=C(CNC(=O)c1ccco1)Nc1ccc(S(=O)(=O)N2CCCC2)cc1	n	21490	n	n	n	n
CC(C)(C)/C(O)=C(/C#N)c1nc2ccccc2[nH]1	n	23471	n	n	n	u
